Some of the results follow. Results filed as inconclusive are left out. Calls of active or inactive are those of the source.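 Rule for the calls: active = fitted half-maximal concentration for signal loss at or below twice the highest dose tested, in every separate run (actives reach about 64 µM in these data); inconclusive = runs disagree, or flat partial signal loss, or poor fit; inactive = the rest.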

This assay can be described thus: DNA binders displacing acridine orange – biochemical, fluorescence polarization, cherry-pick, artefact control for RAD52 inhibitor project, dose response (AID 652128). The settings on record: Salmon sperm DNA/acridine orange FP displacement, DNA binding. (Fluorescence polarisation rises when a labelled molecule tumbles more slowly, as on binding a larger partner.)
As to `O=C(/C=C/c1cn(-c2ccccc2)nc1-c1ccc2c(c1)OCCO2)NCCCN1CCOCC1`, the call was inactive.

Take `CCN(CC)CCN(C(=O)c1ccc2c(c1)CCCC2)c1nc2c(OC)cccc2s1`: the call was inactive.

Regarding `CCCCCCCCCCOC(=O)Cn1c(COc2ccc(C)cc2)[n+](C)c2ccccc21`, the call was inactive.

Regarding `CCN(CC)CCn1c2ccc(Cl)cc2c2nc(C)sc21`, the outcome was inactive.

With `NC(N)=Nc1nc(-c2ccccc2)c2cc(Cl)ccc2n1`, the result was inactive.

In the case of `COc1ccc2sc(N(CCCN(C)C)C(=O)c3ccc(S(=O)(=O)N(C)C4CCCCC4)cc3)nc2c1`, the result was inactive.

For orientation: AC50 means the concentration at which the activity in the assay is half-maximal. Consider `CCN(CC)CCCNC(=O)c1cc2c(=O)[nH]c3ccc(C)cc3c2s1`, for which the AC50 is 49.6 µM (active).

Consider `CC(=O)Nc1ccc(Nc2c3ccccc3nc3ccccc23)cc1`, for which the concentration at half-maximal activity (AC50) was 7.66 µM (active).

Take `C=Cn1cc[n+](CC(=O)c2ccc(OC)c(OC)c2)c1`: the compound was called inactive.

As for `Cc1cccc(NC(=S)NC23CN4CN(CN(C4)C2)C3)c1`, the call was inactive.

Take `CCN(CC)CCC(c1ccc2c(c1)OCO2)c1c(OC)cc(OC)c2c(-c3ccccc3)cc(=O)oc12` (stereo unspecified): the call was inactive.

With `Oc1ccc(N=Cc2sc3ccccc3c2Cl)cc1`, the call was inactive.

Regarding `COc1ccc2[nH]c3c(C)c4cc[n+](C)cc4c(C)c3c2c1`, the AC50 was 4.3 µM (active).

As to `COc1ccc(CC(N)c2csc(NC(=O)Nc3ccc(C(C)C)cc3)n2)cc1` (stereo unspecified), the compound was classed as inactive.

Take `CC(C)[C@@H](C)/C=C/[C@@H](C)[C@H]1CC[C@@H]2[C@]1(C)CCC1[C@]23C=C[C@]2(C[C@@H](O)CC[C@]12C)N(c1ccc([N+](=O)[O-])cn1)O3` (stereo partly specified): the compound was classed as inactive.

Consider `Cc1c(CCOC(=O)CC23CC4CC(CC(C)(C4)C2)C3)sc[n+]1Cc1ccc([N+](=O)[O-])cc1`, for which the call was inactive.

These data come from PubChem BioAssay AID652128 (Broad Institute, 2013).
